According to PubChem BioAssay AID1159580 (chemical genetic matrix, 2015):
Hit rate of the full screen: of about 5,500 compounds, about 2,000 (36%) were called active. About 18% were inconclusive and are not listed. No stated cut-off is given here; in the data, active means normalized growth mostly below about 0.91 (no sharp cut-off); inconclusive means no clear call, values can overlap the other calls; inactive means mostly above about 0.92. This is one part of the list.

Assay: chemical genetic growth profiling, strain panel (AID 1159580);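 further: tested at 20 µM; growth read once vehicle control cultures reached saturation at 30 °C; 1 = growth at the plate median or of vehicle wells; lower values mean less growth of the strain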
Details: S. cerevisiae deletion strains, growth OD

Measured: normalized growth

CC(=O)NCCc1ccc(O)c(-c2c(O)c(O)c3c(c2O)C(=O)c2c(cc(O)c(C(=O)O)c2C(=O)O)C3=O)c1
inactive: locus YHR030C, strain SLT2, hits give low values 1 | locus YHR079C, strain IRE1, hits give low values 1.01 | locus YJL095W, strain BCK1, hits give low values 0.992 | locus YJR066W, strain TOR1, hits give low values 0.931 | locus YLR113W, strain HOG1, hits give low values 1.01 | locus YNL183C, strain NPR1, hits give low values 0.924 | locus YOR231W, strain MKK1, hits give low values 1.03 | locus YPL256C, strain CLN2, hits give low values 1.04
